Assay outcomes as filed in PubChem.
gsp antag = qHTS for Antagonists of gsp, the Etiologic Mutation Responsible for Fibrous Dysplasia/McCune-Albright Syndrome: qHTS; gsp-mutant cells, cAMP HTRF, 30 min; Potency, µM (highest dose often 76.9 µM), most hits filed as inhibitors; hit rate 0.4% among 340,000; calls by dose curve; cell line not stated here;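 also: intracellular cAMP measured with PDE inhibitor Ro 20-1724 present during compound exposure; nearly all actives have a fitted effect of over 65% in size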
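Measurement of cellular cAMP by homogeneous time-resolved fluorescence following a 30 min compound exposure at 37C. The PDE inhibitor […] was present throughout; the assay buffer was DPBS with 0.05% BSA and 0.005% Tween 20.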
TSHR antag = Antagonists of the Thyroid Stimulating Hormone Receptor: HTS campaign | activity change, negative = inhibition, % at 11.5 µM | Thyrotropin receptor (Homo sapiens), P16473 | hit rate 0.2% among 330,000 | TSHR-expressing cells, TSH-stimulated cAMP HTRF, 2 h; hits give low values;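 active = activity change below a set negative limit, meaning inhibition stronger than a set level, cut at about -70% in these data; inconclusive = activity change between two set negative limits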
Target sequence (P16473 whole entry, looked up): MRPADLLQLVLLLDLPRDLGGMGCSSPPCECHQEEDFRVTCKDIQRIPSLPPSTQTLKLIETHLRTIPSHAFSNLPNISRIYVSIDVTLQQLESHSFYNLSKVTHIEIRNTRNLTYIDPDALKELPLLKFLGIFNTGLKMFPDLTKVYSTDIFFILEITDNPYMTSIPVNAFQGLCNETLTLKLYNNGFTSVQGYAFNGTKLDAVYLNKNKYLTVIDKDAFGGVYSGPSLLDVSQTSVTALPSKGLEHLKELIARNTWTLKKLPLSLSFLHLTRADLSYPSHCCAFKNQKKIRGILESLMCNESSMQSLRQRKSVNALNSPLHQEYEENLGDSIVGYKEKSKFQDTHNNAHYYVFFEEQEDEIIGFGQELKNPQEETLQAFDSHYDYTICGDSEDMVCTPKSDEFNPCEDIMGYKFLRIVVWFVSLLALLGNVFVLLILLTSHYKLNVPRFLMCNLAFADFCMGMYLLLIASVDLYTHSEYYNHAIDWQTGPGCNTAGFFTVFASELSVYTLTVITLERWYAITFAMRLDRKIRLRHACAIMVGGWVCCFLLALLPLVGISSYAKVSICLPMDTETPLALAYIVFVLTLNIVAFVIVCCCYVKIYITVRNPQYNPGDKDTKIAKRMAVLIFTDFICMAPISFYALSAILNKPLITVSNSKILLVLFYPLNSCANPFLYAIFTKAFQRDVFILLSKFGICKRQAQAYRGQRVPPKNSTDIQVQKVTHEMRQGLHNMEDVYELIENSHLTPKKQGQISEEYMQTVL
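Antagonism was scored as loss of TSH-driven cAMP in TSHR cells, stimulated with 4nM TSH (EC80) for 2 hours at 37 deg C and detected by homogeneous HTRF competition immunoassay.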
Pin1 inhibitor = qHTS Assay to Find Inhibitors of Pin1; AID 504891, 2011; hit rate 0.009% among 390,000; Peptidyl-prolyl cis-trans isomerase NIMA-interacting 1 (Homo sapiens), Q13526; Potency, µM (top dose mostly 115 µM), actives largely listed as inhibitors; Pin1 FP peptide displacement, HiFluor488, 10 min; active = well fitted inhibition curve with a large enough effect in the polarisation, with a control signal flat, not every such curve was filed as active; inconclusive = small, poorly fitted or top-dose-only effect, or effect the other way, or a change in a side signal; inactive = no such curve, though single readings can be large or run the other way; the % refers to the polarisation
TCR act = Activators of T cell receptors: qHTS campaign | Potency, µM (doses to about 9.22 µM), most hits filed as activators | primary human leukocytes, anti-CD3, IL-2 HTRF, 48 h | 330,000 tested, under 10 active; active = well fitted activation curve with a large enough effect; inconclusive = small, poorly fitted or top-dose-only effect, or another doubt; inactive = no such curve, though single readings can be large or run the other way
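IL-2 release read by HTRF sandwich (Eu cryptate donor, d2 acceptor, 665 nm emission) after 48 hr exposure of primary human leukocytes to compound together with anti-CD3 beads in the absence of co-stimulatory signals.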
gsp ag = qHTS for Agonist of gsp, the Etiologic Mutation Responsible for Fibrous Dysplasia/McCune-Albright Syndrome: qHTS. gsp mutant cells, cAMP HTRF, 30 min. hit rate 0.13% among 340,000. AID 624287, 2012. Potency, µM (highest dose often 76.9 µM), usual class: activators; active = well fitted activation curve with a large enough effect; inconclusive = small, poorly fitted or top-dose-only effect, or another doubt; inactive = no such curve, though single readings can be large or run the other way; cell line not stated here;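 also: phosphodiesterase inhibitor Ro 20-1724 added with compounds to block cAMP breakdown; nearly all actives have a fitted effect of over 60% in size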
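Cells in DMEM/10% FBS with G418 were pretreated with compounds in DMSO plus […] (300 uM stock) for 30 min at 37C. cAMP was measured by HTRF (cAMP-d2 plus anti-cAMP antibody-K) after 30 min at room temperature.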
Large screens that a line does not name were inactive. A selection: hits, their analogues and other compounds. The true share with any hit is near 0.63%.

O=C(c1n[nH]c2ccccc12)N1CCOCC1	none
COCCN(CCOC)C(=O)c1cc2c(=O)n3ccccc3nc2s1	gsp ag 4µM
Cc1ccc(S(=O)(=O)N2CCOCC2)cc1NC(=O)COc1ccc(C(=O)c2ccccc2)cc1	gsp antag 25µM, gsp ag 7.9µM
CCCOc1cccc(-c2cc(C(=O)NNC(=S)NCC)c3ccccc3n2)c1	gsp antag 35µM
COc1ccc(OC)c(C2CC(c3c(-c4ccccc4)c4cc(Cl)ccc4[nH]c3=O)=NN2S(C)(=O)=O)c1 (centres undefined)	none
Cc1ccc(C2=NN(Cc3nnc(-c4ccccc4)o3)C(=O)SC2)cc1	none
CC(C)(C)n1nnnc1CN1CCN(C(c2ccccc2)c2ccccc2)CC1	gsp antag inconclusive
CC(=O)c1ccc(N2CCN(C(=O)c3n[nH]c4ccccc34)CC2)cc1	gsp antag 11µM
Cc1cc(/C=C2\SC(=S)N(C)C2=O)c(C)n1-c1ccccc1O	gsp antag 35µM, Pin1 inhibitor inconclusive (no result: TSHR antag)
COc1ccc(OC)c(-c2nc(C(=O)NCC3CCCO3)cc3c2[nH]c2ccccc23)c1 (centres undefined)	gsp antag inconclusive (no result: gsp ag)
COc1ccc(NC(=O)c2ccccc2Oc2ccccc2)c(OC)c1	none
COc1cc(-c2cc(C(=O)Nc3ccc(S(N)(=O)=O)cc3)c3ccccc3n2)cc(OC)c1OC	gsp antag inconclusive, gsp ag inconclusive
COc1ccc(-c2csc(NC(=O)CSc3nc(SC)ns3)n2)cc1	TSHR antag -74
COC(=O)[C@H](CC(C)C)N(Cc1ccccc1)S(=O)(=O)N(Cc1ccccc1)[C@@H](CC(C)C)C(=O)OC	none (no result: gsp ag)
COc1ccccc1CNS(=O)(=O)c1ccc(-n2cccn2)cc1	TSHR antag -111, gsp ag inconclusive
Cn1c(=O)c2c(nc(CCC3CCCC3)n2C)n(C)c1=O	gsp ag 11µM (no result: TSHR antag)
COc1cccc(-c2nc(C(=O)NCC3CCCO3)cc3c2[nH]c2ccccc23)c1 (centres undefined)	gsp antag 12.6µM (no result: gsp ag)
COc1ccccc1C(=O)C1Nc2ccccc2-c2nnc(SC)nc2O1 (centres undefined)	none
O=C1COc2ccc(C(=O)COC(=O)c3ccccn3)cc2N1	none
Oc1ccccc1N1CCN(c2ccc3ccccc3n2)CC1	TSHR antag -77
CCC(=O)NCC(=O)OCC(=O)c1ccccc1	none
CCCn1c(SCC(=O)Nc2ccc(NC(C)=O)cc2)nc2c1c(=O)n(C)c(=O)n2C	gsp ag 17.8µM
COc1ccc(CC(=O)Nc2sc3c(c2C(N)=O)CCCC3)cc1OC	none
Cc1nn(CCC#N)c2nc(C(F)(F)F)[nH]c(=O)c12	none
Cc1ccc2[nH]c3c(N4CCN(Cc5ccc6c(c5)OCO6)CC4)ncnc3c2c1	none (no result: gsp antag, Pin1 inhibitor, TCR act, gsp ag)
CCSc1nnc(NC(=O)C(C)(C(F)(F)F)C(F)(F)F)s1	gsp antag 22.4µM
CCCC(=O)Nc1nc(-c2ccc(Cl)s2)cs1	none
COc1ccc(N=C2S/C(=C\c3ccc(OC(C)C(=O)O)c(OC)c3)C(=O)N2CCc2c[nH]c3ccccc23)cc1 (centres undefined)	gsp antag 35µM (no result: Pin1 inhibitor)
CC(=O)C1=C(O)C(=O)N(c2ccc(Br)cc2)C1c1cccc(F)c1 (centres undefined)	gsp ag inconclusive (no result: TCR act)
C/C(=N\NC(=O)c1ccc(Br)cc1)C1C(=O)c2ccccc2C1=O	gsp antag inconclusive, TSHR antag inconclusive
O=C(CN1C(=O)S/C(=C\c2ccccn2)C1=O)Nc1ccccc1	none
COc1ccc(S(=O)(=O)N2CCC(C(=O)NCCC(=O)NCc3ccccc3OC)CC2)cc1	gsp antag 31.6µM
Cc1c(C(=O)N2CCCCC2C)sc2ncnc(N3CCc4ccccc4C3)c12 (centres undefined)	gsp antag 11µM
C=CCn1c(SCC(=O)Nc2nc3ccccc3s2)nc(O)c(CC)c1=O	none
CN(CC(=O)Nc1ccccc1C(F)(F)F)Cc1c(O)ccc2ccccc12	TSHR antag -99 (no result: gsp antag)
